# Screening results deposited in PubChem BioAssay by several laboratories.
# Shown are actives, neighbours in structure and some others; about 27% of the full set was active somewhere.
# CYP2C19 inhib: blocks human cytochrome P450 2C19; 96,000 compounds, 21% hits; P33261; CYP2C19 Supersomes, luciferin-H EGE luminescence, 30 min; inhibition, % at 5 µM;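 active = CYP2C19 inhibition above a set limit at 5 µM in the primary screen, cut at about 50% in these data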
# CYP2C19 act: cytochrome P450 2C19 (human) activation. 96,000 tested, under 10 active. activation factor at 5 µM. P33261. recombinant CYP2C19, luciferin-H EGE luminescence; active compounds read high; 0 = fully inhibited enzyme, 1 = untreated enzyme;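 active = activation factor of at least 2 at 5 µM in the primary screen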
# CYP2C9 activ: CYP2C9 (human) activation | recombinant CYP2C9, luciferin-H conversion, luminescence; active compounds read high; factor 1 = untreated enzyme, 0 = blocked | activation factor at 5 µM | 96,000 compounds, 1.4% hits | AID 1024;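 active = activation factor of 2 or more for CYP2C9 at a 5 µM dose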
# CYP2C9 inhib: human CYP2C9 inhibition; inhibition, % at 5 µM; P11712; AID 777; CYP2C9 Supersomes, luciferin-H conversion, luminescence; 96,000 compounds, 20% hits;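 active = blocking of liver enzyme CYP2C9 beyond about 50% at 5 µM, limit read from the data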
# Cav3 T inh: inhibitors of human Cav3.2 T-type calcium channel; O95180; Cav3.2-expressing cells, Fluo-4 calcium fluorescence FDSS; active compounds read low; B-score at 10 µM; 100,000 compounds, 4% hits;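 active = single-dose well whose peak fluorescence ratio is a statistical outlier from its plate by either plate-standardised score or position-corrected B-score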
# Target sequence (O95180 whole entry, looked up): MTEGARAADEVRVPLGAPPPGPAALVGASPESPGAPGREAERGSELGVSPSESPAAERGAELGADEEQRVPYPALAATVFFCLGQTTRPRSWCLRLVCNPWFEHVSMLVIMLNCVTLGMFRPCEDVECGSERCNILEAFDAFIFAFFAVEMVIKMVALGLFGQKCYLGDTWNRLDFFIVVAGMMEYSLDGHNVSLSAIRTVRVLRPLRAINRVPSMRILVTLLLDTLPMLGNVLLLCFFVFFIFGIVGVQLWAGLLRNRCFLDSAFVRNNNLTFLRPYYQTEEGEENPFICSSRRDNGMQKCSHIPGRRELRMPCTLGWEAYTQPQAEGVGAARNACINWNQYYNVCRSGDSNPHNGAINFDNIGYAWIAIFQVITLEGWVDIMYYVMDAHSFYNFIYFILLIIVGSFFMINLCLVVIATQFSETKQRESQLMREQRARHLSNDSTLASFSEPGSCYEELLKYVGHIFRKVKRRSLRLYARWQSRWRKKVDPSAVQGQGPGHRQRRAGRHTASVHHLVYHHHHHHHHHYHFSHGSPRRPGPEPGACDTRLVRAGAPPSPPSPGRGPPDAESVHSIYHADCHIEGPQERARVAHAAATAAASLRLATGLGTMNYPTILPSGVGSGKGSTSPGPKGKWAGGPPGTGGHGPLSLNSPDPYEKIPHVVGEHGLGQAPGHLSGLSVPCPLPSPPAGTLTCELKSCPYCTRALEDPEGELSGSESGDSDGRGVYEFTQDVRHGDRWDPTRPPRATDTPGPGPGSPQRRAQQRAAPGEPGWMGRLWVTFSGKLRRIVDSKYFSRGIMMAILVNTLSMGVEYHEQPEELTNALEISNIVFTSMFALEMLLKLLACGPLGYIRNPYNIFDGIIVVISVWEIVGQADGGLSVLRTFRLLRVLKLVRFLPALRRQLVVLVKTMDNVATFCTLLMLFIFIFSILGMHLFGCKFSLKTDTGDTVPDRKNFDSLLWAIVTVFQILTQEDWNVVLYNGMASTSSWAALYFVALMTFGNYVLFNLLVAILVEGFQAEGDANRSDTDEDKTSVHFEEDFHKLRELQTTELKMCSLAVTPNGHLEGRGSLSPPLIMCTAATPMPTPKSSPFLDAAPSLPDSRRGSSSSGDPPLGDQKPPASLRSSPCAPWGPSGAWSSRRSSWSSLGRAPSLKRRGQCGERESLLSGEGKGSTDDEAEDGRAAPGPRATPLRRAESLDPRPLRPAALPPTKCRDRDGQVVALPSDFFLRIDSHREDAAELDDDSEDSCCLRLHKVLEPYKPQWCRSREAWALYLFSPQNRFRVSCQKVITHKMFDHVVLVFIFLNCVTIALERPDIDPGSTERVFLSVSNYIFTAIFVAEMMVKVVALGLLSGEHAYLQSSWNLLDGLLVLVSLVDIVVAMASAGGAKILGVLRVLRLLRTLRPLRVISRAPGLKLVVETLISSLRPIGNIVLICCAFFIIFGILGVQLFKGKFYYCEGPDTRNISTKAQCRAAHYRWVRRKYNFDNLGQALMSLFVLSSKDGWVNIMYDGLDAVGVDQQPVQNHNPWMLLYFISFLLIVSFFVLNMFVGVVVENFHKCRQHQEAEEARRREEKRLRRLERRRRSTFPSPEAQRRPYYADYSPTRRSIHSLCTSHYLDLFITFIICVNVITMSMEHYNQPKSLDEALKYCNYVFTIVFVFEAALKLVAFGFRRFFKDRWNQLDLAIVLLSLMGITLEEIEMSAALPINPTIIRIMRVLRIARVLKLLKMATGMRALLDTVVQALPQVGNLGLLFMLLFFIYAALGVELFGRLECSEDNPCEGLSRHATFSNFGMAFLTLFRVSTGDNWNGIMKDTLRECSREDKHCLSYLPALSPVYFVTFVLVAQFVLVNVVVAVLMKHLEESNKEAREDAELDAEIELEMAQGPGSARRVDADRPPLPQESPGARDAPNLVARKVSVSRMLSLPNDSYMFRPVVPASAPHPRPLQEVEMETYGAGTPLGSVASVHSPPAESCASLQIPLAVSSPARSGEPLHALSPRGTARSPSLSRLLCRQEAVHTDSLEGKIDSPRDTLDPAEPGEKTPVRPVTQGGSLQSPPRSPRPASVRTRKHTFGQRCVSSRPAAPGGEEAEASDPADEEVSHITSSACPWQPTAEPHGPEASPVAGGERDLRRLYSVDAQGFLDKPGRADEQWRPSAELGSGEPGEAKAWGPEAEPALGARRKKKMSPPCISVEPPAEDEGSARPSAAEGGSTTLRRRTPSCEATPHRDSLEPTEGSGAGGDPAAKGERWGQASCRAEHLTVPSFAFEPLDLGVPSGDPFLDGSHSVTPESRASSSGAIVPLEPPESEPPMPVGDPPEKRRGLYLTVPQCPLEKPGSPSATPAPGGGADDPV
# Hits are given with their value; – = inactive; · = no result shown.
SMILES,CYP2C19 inhib,CYP2C19 act,CYP2C9 activ,CYP2C9 inhib,Cav3 T inh
C=CCn1c(SCc2nc3ccccc3nc2C)nnc1-c1ccoc1C,95,–,–,–,–
CCn1c(SCC(=O)NCc2ccco2)nnc1C(C)C,–,–,–,–,–
O=C(c1ccc2c(c1)OCCO2)C1CCN(C(=O)c2ccc(F)c(F)c2)CC1,75.3,–,–,–,-3.87
Cc1occc1-c1nc(-c2ccccn2)no1,75.7,–,–,–,–
COC(=O)C1CCN(S(=O)(=O)Cc2ccccc2)CC1,63,–,–,–,–
CC(C)[C@H](NC(=O)[C@@H]1CSCN1C(=O)OC(C)(C)C)C(=O)NCC1CCC(C(=O)O)CC1 (stereo partly specified),–,–,–,–,–
N[C@@H](Cc1ccc(O)cc1)c1nnc([C@H](CCC(=O)O)NC(=O)C2CCNCC2)o1,·,·,·,·,–
Cc1ccc(C)c(C(=O)COC(=O)c2ccc(Br)o2)c1,–,–,–,–,–
CCOc1cc(Cl)c(S(=O)(=O)NCc2ccccn2)cc1Cl,–,–,–,–,–
CC(C)C(CCNC(=O)CC(Cc1ccccc1)c1ccco1)c1ccco1 (stereo unspecified),–,–,–,–,-6.8
C/C(=C1/SC(N2CCOCC2)=NC1=O)c1ccc(Br)cc1,–,–,–,–,–
CC(C)c1ccc(N2C(=O)CC(Sc3nc4ccccc4o3)C2=O)cc1 (stereo unspecified),–,–,–,–,–
Cc1c(C(=O)NCCCN2CCCC2=O)oc2ccccc12,–,–,–,–,–
COC(=O)CSC1=C(C#N)C(c2ccc(C(C)C)cc2)CC(=O)N1 (stereo unspecified),–,–,–,–,–
Cc1cccc2cc(CN(Cc3ccco3)C(c3nnnn3CCc3ccccc3)C(C)C)c(=O)[nH]c12 (stereo unspecified),78.2,–,–,83.2,–
Cc1nnc(-n2cnc3ccccc32)c2ccccc12,–,–,–,–,–
COc1cccc(NC(=O)CSc2ncnc3c2oc2ccccc23)c1,–,–,–,–,–
CCC(=O)Nc1c(OC(=O)CC)ccc2c(C)cc(=O)oc12,·,·,·,·,–
Cc1ccc(NC(=O)CCC(=O)O)cc1F,–,–,–,–,–
Cc1nc2cncc(Br)c2n1C,–,–,–,–,·
CCCCCOC(=O)CC(C(=O)OCCCCC)N1CCCCC1 (stereo unspecified),·,·,·,·,–
Cc1cc(NC(=O)c2noc3c2CCCC3)no1,–,–,–,–,–
CCN(C1CCCCC1)S(=O)(=O)c1ccc(OC)c(C)c1,75.4,–,2.1,–,-6.27
O=c1[nH]c2cc3c(cc2cc1CN(CCO)S(=O)(=O)c1ccccc1Cl)OCCO3,–,–,–,77,–
O=C(CN(C(=O)CSc1nc2ccccc2o1)c1ccccc1)NC1CCCCC1,77,–,–,–,-3
SMILES,CYP2C19 inhib,CYP2C19 act,CYP2C9 activ,CYP2C9 inhib,Cav3 T inh
CCOc1ccccc1OCCOCCN1CC(C)OC(C)C1 (stereo unspecified),–,–,–,–,–
CC1CCN(C(=O)CSc2nc3ccccc3s2)CC1,57,–,–,63,·
O=C(CSc1ncnc2c1oc1ccccc12)NCc1ccco1,–,–,–,60,–
COc1cc(NC(=O)C2CCC(CNc3c(N4CCCCC4)c(=O)c3=O)CC2)cc(OC)c1 (stereo unspecified),57.6,–,–,62.0,–
CC(C)Cc1nnc(NC(=O)c2ccncc2)s1,92,–,–,96,–
Cn1cc(SCC(=O)Nc2nccs2)c2ccccc21,64,–,–,–,–
CCn1c(SCC(=O)Nc2nc(-c3ccc(C)cc3)cs2)nnc1-c1ccccc1,–,–,–,85.0,–
CCCOc1ccc2oc(=O)c3c(c2c1)CCCN3C(=O)CN1CCc2ccccc2C1,89,–,–,64,–
CCCCNC(=O)C1CC(c2c(Cl)cccc2Cl)=NO1 (stereo unspecified),–,–,4.8,–,–
CCC(C(=O)OCC(=O)Nc1c(C)n(C)n(-c2ccccc2)c1=O)c1ccccc1 (stereo unspecified),–,–,–,–,–
COc1cccc(-n2nc(-c3ccnn3-c3ccc(C)cc3)c(=O)n(C)c2=O)c1,89,–,–,84,–
COC(=O)c1nc2n(n1)C(c1ccccc1OC)C1=C(CCCC1=O)N2 (stereo unspecified),–,–,–,–,–
O=C(NCc1cccnc1)C1c2ccccc2C(=O)N1C1CCCC1 (stereo unspecified),75,–,–,–,–
CCCN1CCN(C(=O)Cn2c(=O)oc3cc(S(=O)(=O)NCc4ccccc4)ccc32)CC1,–,–,–,–,–
Cc1cc(Cl)ccc1OCC(=O)N/N=C1\CCCc2ccccc21,–,–,–,–,–
CCOC(=O)c1c(C)[nH]c(C)c1C(=O)CSc1ncccn1,58.9,–,–,–,–
O=C(NCc1cccs1)C1CC(=O)N(c2ccc(F)cc2)C1 (stereo unspecified),58.8,–,–,–,–
O=C(Cn1c(NCCO)nc2ccccc21)c1ccc(Cl)cc1,–,–,–,–,–
Cc1cc(C)cc(N=c2c([N+](=O)[O-])nn(-c3cccc(Cl)c3)n2O)c1,–,–,–,–,–
O=P(Cc1ccncc1)(c1ccccc1)c1ccccc1,59.6,–,–,–,–
O=S1(=O)NC(=NCc2ccccc2)c2ccccc21,60,–,–,–,–
Cc1ccc(C(c2nnnn2C2CCCC2)N2CCN(c3nc4ccccc4s3)CC2)cc1 (stereo unspecified),·,·,·,·,-8.1
CCOC(=O)N1CCN(c2cc(NCCC(=O)O)c3c4c(onc24)-c2ccccc2C3=O)CC1,–,–,–,–,·
OC(COc1ccc2cc(Br)ccc2c1)CN1CCCC1 (stereo unspecified),–,–,–,–,–
O=C(/C=C/c1ccccc1Cl)NCCN1CCOCC1,–,–,–,–,–
SMILES,CYP2C19 inhib,CYP2C19 act,CYP2C9 activ,CYP2C9 inhib,Cav3 T inh
CCn1cc(C(=O)NCCCOC)c(=O)c2cc(S(=O)(=O)N(C)C)ccc21,·,·,·,·,–
CCOC(=O)CN1CC23C=CC(O2)C(C(=O)Nc2ccc(F)c(C)c2)C3C1=O (stereo unspecified),–,–,–,–,–
COc1cc(Cl)c(S(=O)(=O)NCc2ccccn2)cc1Cl,81,–,–,–,–
Cn1ncc(C#N)c1NC(=O)C1CC(c2c(F)cccc2Cl)=NO1 (stereo unspecified),77,–,–,72,–
Cc1ccc(C)c(N(C(=O)CCC(=O)Nc2cc(C)on2)C(C(=O)NC2CCCC2)c2ccco2)c1 (stereo unspecified),54,–,–,–,–
Cn1cccc1C(=O)OCC(=O)Nc1ccc2c(c1)CCC2,–,–,–,–,–
Cc1cccn2c(/C=N/OCc3cccc(F)c3)c(-c3ccc(Cl)cc3)nc12,–,–,–,–,·
O=C(c1ccc2c(c1)OCO2)N(CC1CCCO1)C1(C(=O)NC2CCCCC2)CCCCC1 (stereo unspecified),69.6,–,–,71.1,–
COc1nc(C#N)nc(N(C)C)n1,–,–,–,–,–
Cc1nn(Cc2ccccc2)c(C)c1C(=O)OCC(=O)c1cc(C)n(CC(F)(F)F)c1C,53,–,–,–,–
